Calls of active or inactive are those of the source. How the source made its calls: active means hit-call score of the fitted dose curve at least 0.9, where 1 is the maximum; inactive means score below 0.9.

Read-out in this assay: Transforming Growth Factor (TGFA), TGFA (gene 7039)
As to the kind of experiment: LTEA_HepaRG_TGFA: Life Technologies and Expression Analysis (LTEA) Assay for Transforming Growth Factor (TGFA) using HepaRG (AID 2283532). The note with it: mRNA level, 48 h; actives raise or lower the signal. The procedure: LTEA_HepaRG is a cell based, multiplexed-readout assay that uses HepaRG, a human liver cell line, with measurements taken at 48 hours after chemical dosing on a 96-well plate.LTEA_HepaRG_TGFA is one of 102 assay component(s) measured in the LTEA HepaRG cell culture assay. It is a marker of Cell proliferation, survival, death.Data from the assay component LTEA_HepaRG_TGFA was analyzed into 1 endpoint. This assay endpoint, LTEA_HepaRG_TGFA, was analyzed with bidirectional fitting relative to DMSO as the negative control and baseline of activity. Using a type of inducible reporter, measures of mRNA induction for gain or loss-of-signal activity can be used to understand regulation of transcription factor activity. To generalize the intended target to other relatable targets, this assay endpoint is annotated to the growth factor intended target family, where the subfamily is EGF-like domain.
A total of 1060 chemcials from the ToxCast library were tested in eight-point concentration-response experiments. Cell culture and cytotoxicity assays were conducted at Thermo Fisher Scientific's Custom Services facility (Madison, WI). A single lot of human HepaRG cells (Thermo Fisher Scientific, Frederick, MD) was used for the cell culture experiments. 96-well format collagen type I coated plates of human HepaRG cells were prepared using established methods. Briefly, cryopreserved HepaRG cells were thawed, plated at a density of approximately 100,000 cells/well in HepaRG Thaw, Plate, and General Purpose media (HPRG770, Thermo Fisher Scientific), and incubated for 48 hours. 0.5% DMSO was selected as vehicle control to balance the requisite need of DMSO in HepaRG cultures to maintain differentiation (for example, baseline metabolism, proportions of hepatocytes vs. cholangiocytes), while enabling further hepatic receptor pathway activation (for example, PXR and CAR) in response to chemical exposure. 48 hours after plating, the culture medium was replaced with HepaRG Serum-Free Incudtion Media. Cells were exposed to each test chemical in duplicate and maintained in CO2 incubators for another 48 hours. Chemical plates were thawed to room temperature and 200x concentrations of treatment groups were prepared. 8-point conentration-reponse curves were made with the highest exposure at 100 uM, followed by half-log dilutions, all in 0.5% DMSO. Each test plate contained variouse controls, induction positive controls (1mM phenobarbital), cytotoxicity positive controls ([…] aflatoxin B1), vehicle controls (0.5% DMSO), and total lysis controls (0.5% DMSO). Cell morphology images were taken using an Essen IncuCyte FLR automated microscope, with six 96-well plates imaged in about 24 minutes. Images were captured and exported and JPEG files. Spent culture media was transfered to black-well plates for the LDH assay, and remaining media was sorted at -80 C for later use. Cells were treated with RLT buffer and frozen until shipped for gene expression analysis. Total RNA was isolated from the cell suspension in 75 uL of Buffer RLT (Qiagen, Germantown, MD 20874) by Quintiles/Expression Analysis (Durham, NC) using a custom isolation procedure. Total RNA from each plate well was transferred to a preamplification plate. Fluidigm's 96.96 Dynamic ArrayTM (Fluidigm, Amsterdam, the Netherlands) technology was used for gene expression analyses by quantitative reverse transcription polymerase chain reaction (qRT-PCR, performed by Quintiles/Expression Analysis, Durham, NC)89. Standard TaqManTM Assays (Applied Biosystems/ThermoFisher Scientific, Foster City, CA) were used to assess the expression of 93 genes selected based on their selectivity and sensitivity to important hepatic receptors known to be modulated by environmental chemicals; importance in human hepatocyte functionality; and hepatotoxicity. […]
With `CCN(Cc1cccc(S(=O)(=O)O)c1)c1ccc(C(=C2C=CC(=[N+](CC)Cc3cccc(S(=O)(=O)O)c3)C=C2)c2ccccc2S(=O)(=O)[O-])cc1`, the result was inactive.

Turning to `CC[C@H](NC(=O)c1cc(F)ccc1NS(=O)(=O)c1cccc2cccnc12)c1ccccc1`, the compound was classed as inactive.

As to `NCc1cccc(C2CCN(C(=O)c3ccc(C#Cc4ccccc4F)o3)CC2)c1`, the result was inactive.

For the compound `CCOC(=O)O[C@H](C)OC(=O)c1ccc2c(c1)cc(C(=O)NC1CCN(C(C)C)CC1)n2Cc1cc(-c2ccc(Cl)s2)on1`, the result was inactive.

On to `CCN(Cc1cccnc1)C(=O)c1cccc(Cl)c1[C@]1(C)C(=O)N(Cc2ccc(OC)cc2OC)c2ccc(Cl)cc21`, for which the AC50 is 13.6 µM (active).

Turning to `O=C(Nc1ccc(Cl)cc1)Nc1ccc(Cl)c(Cl)c1`, the AC50 is 25.5 µM (active).

Regarding `CN(C)C(=O)C1(N2CCCCC2)CCN(CC[C@@]2(c3ccc(Cl)c(Cl)c3)CN(C(=O)c3ccccc3)CCO2)CC1`, the call was inactive.

Take `CCCC(=O)OCCC(C)C`: the compound was classed as inactive.

Turning to `O=C(OCCCCCCOC(=O)c1ccccc1)c1ccccc1`, the compound was classed as inactive.

For `c1ccc(C[n+]2cccc3ccccc32)cc1`, the AC50 is 63 µM (active).

Regarding `COc1cccc([C@H](O)C2CCN(CCc3ccc(F)cc3)CC2)c1OC`, the result was inactive.

Regarding `COCC(C)OCC(C)OCC(C)O` (stereo not given), the call was inactive.

For the compound `CCCCCCCC[Si](OCC)(OCC)OCC`, the call was inactive.

For the compound `CCO[Si](CCCNC(N)=O)(OCC)OCC`, the result was inactive.

For `CN1C(=O)CC[C@H]1c1cccnc1`, the call was inactive.

Take `OCCO`: the outcome was inactive.

In the case of `CCCCCc1ccc(N)cc1`, the call was inactive.

`OC12N=C(c3ccccc3)SC1Cc1cc(Cl)ccc12` (stereo not given): the call was inactive.

Turning to `Cc1ncc(CO)c(CO)c1O`, the compound was classed as inactive.

As for `Clc1cc(Cl)c2c(c1)N=C1CCCCCN1C2`, the result was inactive.

On to `Cc1ccc2oc(CN(Cc3ccccc3)C(=O)Nc3c(F)cc(F)cc3F)c(-c3ccc(Cl)cc3)c2c1`, for which the compound was classed as inactive.

With `CC(C)(c1cc(Br)c(O)c(Br)c1)c1cc(Br)c(O)c(Br)c1`, the concentration at half-maximal activity (AC50) was 89.1 µM (active).

`Cc1occc1C(=O)Nc1ccc(C(=O)N2CCC(F)(F)/C(=C\C(=O)N3CCC(N4CCCCC4)CC3)c3ccccc32)cc1`: the compound was called inactive.

For the compound `CCCCCCCCCC(=O)O`, the result was inactive.

Consider `O=C(O)Cc1cc(I)c(Oc2ccc(O)c(I)c2)c(I)c1`, for which the AC50 was 85.3 µM (active).

For the compound `C[C@]12CC[C@@H]3c4ccc(O)cc4CC[C@H]3[C@@H]1CCC2=O`, the outcome was inactive.

Consider `Oc1ccccc1`, for which the outcome was inactive.

Consider `CCCCCCCCOc1ccc(C(=O)c2ccccc2)c(O)c1`, for which the result was inactive.

Turning to `C[C@]12CC[C@@H]3c4ccc(O)cc4CC[C@H]3[C@@H]1CC[C@H]2O`, the compound was called inactive.

As for `O=C1CCC(C2CCCCC2)CC1`, the compound was called inactive.

In the case of `CCCCOC(=O)CC(CC(=O)OCCCC)(OC(C)=O)C(=O)OCCCC`, the result was inactive.

Consider `O=C(O)Cn1c(=O)n(Cc2ccc(Br)cc2F)c(=O)c2ccc(Cl)cc21`, for which the result was inactive.

Turning to `COc1cc(C(=O)NC2CCN(C)CC2)ccc1Nc1ncc2c(n1)N(C1CCCC1)CC(F)(F)C(=O)N2C`, the compound was called inactive.

Turning to `O=c1ccc2ccccc2o1`, the result was inactive.

For `CCN(CC)C(=O)c1cc(S(=O)(=O)Cc2ccccc2)c(N2CCC(c3ccccc3)CC2)cc1N(CC)CCN(C)C`, the AC50 was 27.9 µM (active).

`Cc1c2ccccc2c(C)c2c1ccc1ccccc12`: the concentration at half-maximal activity (AC50) was 63.3 µM (active).

Take `NC(=O)c1nc(-c2cccc(-c3cc(F)ccc3OCC(F)(F)C(F)(F)F)c2)n[nH]1`: the AC50 is 91.2 µM (active).

Regarding `O=CCCCC=O`, the outcome was inactive.

`Cc1cc2c(cc1C(F)(F)F)N(C(=O)Nc1ccc(Oc3cccnc3C)nc1)CC2`: the result was inactive.

Turning to `Cc1cn([C@H]2C[C@H](N=[N+]=[N-])[C@@H](CO)O2)c(=O)[nH]c1=O`, the compound was called inactive.

(Values after PubChem BioAssay (EPA / NIEHS).)
